{
  "source": "PubChem BioAssay (NCATS)",
  "note": "Results filed as inconclusive are left out. Activity calls are given as the source filed them. Calls follow the shape of the dose curve; as a rule, active = well fitted cell-killing curve with a large enough effect; inconclusive = small, poorly fitted or top-dose-only effect, or effect the other way; inactive = no such curve, though single readings can be large or run the other way. Potency is read from the fitted curve at half-maximal effect.",
  "data": [
    {"test": "Quantitative High-Throughput drug screen in 47 multiple myeloma cell lines against the NCATS MIPE library collection: EJM_DSMZ cell viability assay (AID 1918926; also: nearly all actives have a fitted effect of over 30% in size)", "details": "EJM myeloma cell viability, CellTiter-Glo ATP, 48 h; series mostly up to 45.8 µM", "from_the_text": "PI: Beverly A. Mock Ph.D.\nLaboratory of Cancer Biology and Genetics,\nCenter for Cancer Research, National Cancer Institute,\nNational Institute of Health, Bethesda, Maryland\nDrug resistance and disease progression are common in multiple myeloma (MM) patients, underscoring the need for new therapeutic combinations. […] We hypothesized that effective combinations would reduce MYC expression and enhance p16 activity. […] These preclinical data identify potentially useful drug combinations for evaluation in drug-resistant MM and reveal potential mechanisms of combined drug sensitivity.\nDescribed herein is the primary MIPE qHTS used to cherrypick compounds. Validated compounds were then further tested for potential synergistic activiy.\n[1] Peat TJ, Gaikwad SM, Dubois W, Gyabaah-Kessie N, Zhang S, Gorjifard S, Phyo Z, Andres M, Hughitt VK, Simpson RM, Miller MA, Girvin AT, Taylor A, Williams D, D'Antonio N, Zhang Y, Rajagopalan A, Flietner E, Wilson K, Zhang X, Shinn P, Klumpp-Thomas C, McKnight C, Itkin Z, Chen L, Kazandijian D, Zhang J, Michalowski AM, Simmons JK, Keats J, Thomas CJ, Mock BA. Drug combinations identified by high-throughput screening promote cell cycle transition and upregulate Smad pathways in myeloma. Cancer Lett. 2023 Aug 1;568:216284. doi: 10.1016/j.canlet.2023.216284. Epub 2023 Jun 24. PMID: 37356470; PMCID: PMC10408729.\nSEQUENCE No. (e.g., 1, 2, 3, etc.); […] (e.g., Cells, Incubation, Reagent, etc.); VALUE and DESCRIPTION.\n1; Cells; 5 uL; white, solid bottom 1536-well Greiner assay plate.\n2; Compounds; 23 nL; Kalypsis pin tool (Wako USA) equipped with a 1536-well pin head to transfer to the assay plates.\n3; Incubation; 48 hours; 37C incubation.\n4; Reagent;5uL; CellTiter Glo (Promega).\n5; Detector; 425V; Luminescence; Viewlux PerkinElmer.\nNOTES (numbers refer to Sequence numbers above)\n1. The cell-based screening methods employed in this study were like those previously published. Briefly, the corresponding myeloma cell lines were screened in 1,536-well plates with 500 cells, 5-uL per well for inhibition of cell viability (assessed by measuring ATP levels with CellTiterGlo).\n2. NCATS MIPE 4.0 library of approved and investigational drugs were added using the Kalypsis pin tool. Wells treated with DMSO only for 100% viability and media only wells for 0% viability were used as controls.\n3. The assay plates were covered and incubated for 48 hours in a 37C, 5% CO2 incubator with controlled humidity.\n4. After 48 hours, CellTilter-GloTM luminescent substrate mix (Promega) reagent was added to the assay plate and plates we incubated for 5 min at room temperature.\n5. Signal was measured as median relative luminescence units on a ViewLux (PerkinElmer) multiplate reader.\n[1] Heske CM, Davis MI, Baumgart JT, Wilson K, Gormally MV, Chen L, Zhang X, Ceribelli M, Duveau DY, Guha R, Ferrer M, Arnaldez FI, Ji J, Tran HL, Zhang Y, Mendoza A, Helman LJ, Thomas CJ. Matrix Screen Identifies Synergistic Combination of PARP Inhibitors and Nicotinamide Phosphoribosyltransferase (NAMPT) Inhibitors in Ewing Sarcoma. Clin Cancer Res. 2017 Dec 1;23(23):7301-7311. doi: 10.1158/1078-0432.CCR-17-1121. Epub 2017 Sep 12. PMID: 28899971; PMCID: PMC6636827.", "values": [
      {"smiles": "C1Cc2[nH]nc(-c3nn[nH]n3)c2C1", "Potency": "inactive"},
      {"smiles": "CC(C)(C)c1cc(C(C)(C)C)c(NC(=O)c2c[nH]c3ccccc3c2=O)cc1O", "Potency": "inactive"},
      {"smiles": "COCCn1c2c([n+](Cc3cnccn3)c1C)C(=O)c1ccccc1C2=O", "Potency": "0.0074 µM (active)"},
      {"smiles": "O=C(O)[C@H](Cc1c[nH]c2ccccc12)N1C(=O)c2ccccc2C1=O", "Potency": "inactive"},
      {"smiles": "CC[C@@H]1C(=O)N(C)c2cnc(Nc3ccc(C(=O)NC4CCN(C)CC4)cc3OC)nc2N1C1CCCC1", "Potency": "3.72 µM (active)"},
      {"smiles": "Cc1cn(-c2cc(NC(=O)c3ccc(C)c(Nc4nccc(-c5cccnc5)n4)c3)cc(C(F)(F)F)c2)cn1", "Potency": "18.7 µM (active)"},
      {"smiles": "CCCCN1CCC(CNC(=O)c2c3n(c4ccccc24)CCCO3)CC1", "Potency": "1.48 µM (active)"},
      {"smiles": "CC1=C(CO)C(=O)O[C@@H]([C@@H](C)[C@H]2CC[C@H]3[C@@H]4C[C@H]5O[C@]56[C@@H](O)C=CC(=O)[C@]6(C)[C@@H]4CC[C@]23C)C1", "Potency": "0.235 µM (active)"},
      {"smiles": "CC(=O)Nc1sc2c(c1-c1nc3ccccc3s1)CNC2", "Potency": "23.5 µM (active)"},
      {"smiles": "CC(C)c1nn(-c2c(Cl)cccc2Cl)c2nc(Cc3ccc(OCCO)cc3)[nH]c(=O)c12", "Potency": "0.132 µM (active)"},
      {"smiles": "O=C(O)CO.[NH2-].[NH2-].[Pt+2]", "Potency": "inactive"},
      {"smiles": "CC1COC2(CCN(c3nc(=O)c4cc(C(F)(F)F)cc([N+](=O)[O-])c4s3)CC2)O1", "note": "(stereo not given)", "Potency": "inactive"},
      {"smiles": "CC1(C)CCC(c2ccc(Cl)cc2)=C(CN2CCN(c3ccc(C(=O)NS(=O)(=O)c4ccc(N[C@H](CCN5CCOCC5)CSc5ccccc5)c(S(=O)(=O)C(F)(F)F)c4)cc3)CC2)C1", "Potency": "8.33 µM (active)"},
      {"smiles": "COc1ccc(-c2cc3c(C)nc(N)nc3n(C3CCC(OCCO)CC3)c2=O)cn1", "note": "(stereo not given)", "Potency": "0.132 µM (active)"},
      {"smiles": "COc1cc2ncnc(Nc3ccc(F)c(Cl)c3)c2cc1NC(=O)C=CCN1CCCCC1", "Potency": "20.9 µM (active)"},
      {"smiles": "Nc1nccc(Oc2ccc(NC(=O)c3c[nH]cc(-c4ccc(F)cc4)c3=O)cc2F)c1Cl", "Potency": "5.9 µM (active)"},
      {"smiles": "COc1ccc(OC)c(-c2nnc3ccc(-c4ccc(OC)c(O[C@@H]5CCOC5)c4)nn23)c1", "Potency": "16.6 µM (active)"},
      {"smiles": "Cn1cc(-c2ccncc2)c(-c2ccc(OCc3ccc4ccccc4n3)cc2)n1", "Potency": "14.8 µM (active)"},
      {"smiles": "CNC(=O)c1c(F)cccc1Nc1nc(Nc2cc3c(cc2OC)CCN3C(=O)CN(C)C)nc2[nH]ccc12", "Potency": "0.209 µM (active)"},
      {"smiles": "COc1cc(C(C)C)c2c(c1)S(=O)(=O)N(COc1cc(=O)n3cccc(OCCN4CCCCC4)c3n1)C2=O", "Potency": "18.7 µM (active)"},
      {"smiles": "COc1cc(=C2C=c3ccccc3=N2)[nH]c1=Cc1[nH]c(C)cc1C", "Potency": "6.62 µM (active)"},
      {"smiles": "COC(=O)[C@]12CCC(C)(C)C[C@@H]1[C@@H]1C(=O)C=C3[C@@]4(C)C=C(C#N)C(=O)C(C)(C)[C@@H]4CC[C@@]3(C)[C@]1(C)CC2", "Potency": "0.418 µM (active)"},
      {"smiles": "Cc1ccc(NC(=O)C2(c3ccc4c(c3)OC(F)(F)O4)CC2)nc1-c1cccc(C(=O)O)c1", "Potency": "0.0833 µM (active)"},
      {"smiles": "CC[C@H](CO)Nc1nc(NCc2ccccc2)c2ncn(C(C)C)c2n1", "Potency": "26.4 µM (active)"},
      {"smiles": "Nc1nc(NCCNc2ncc(-n3ccnc3)c(-c3ccc(Cl)cc3Cl)n2)ccc1[N+](=O)[O-]", "Potency": "16.6 µM (active)"},
      {"smiles": "Cn1cncc1[C@@](N)(c1ccc(Cl)cc1)c1ccc2c(c1)c(-c1cccc(Cl)c1)cc(=O)n2C", "Potency": "14.8 µM (active)"},
      {"smiles": "Cn1c(CNc2ccc(C(=N)N)cc2)nc2cc(C(=O)N(CCC(=O)O)c3ccccn3)ccc21", "Potency": "0.0006 µM (active)"},
      {"smiles": "COc1cccc(-c2ccc(NC(=O)C3=C(C(=O)O)CCC3)c(F)c2)c1", "Potency": "inactive"},
      {"smiles": "Cc1c(CN2CCN(S(C)(=O)=O)CC2)sc2c(N3CCOCC3)nc(-c3cnc(N)nc3)nc12", "Potency": "0.105 µM (active)"},
      {"smiles": "COC(=O)c1ccc2c(C(=Nc3ccc(N(C)C(=O)CN4CCN(C)CC4)cc3)c3ccccc3)c(O)[nH]c2c1", "Potency": "3.72 µM (active)"},
      {"smiles": "c1ccc2c(CCNc3ccc(Nc4ccncc4)cc3)c[nH]c2c1", "Potency": "14.8 µM (active)"},
      {"smiles": "Clc1cccc(-n2nnnc2NCc2ccccc2Oc2ccccn2)c1Cl", "Potency": "inactive"},
      {"smiles": "O=C(c1cncc(Br)c1)N1CCC(N2CCCC2)CC1", "Potency": "inactive"},
      {"smiles": "O=C(NCCCNc1nc(Nc2cccc(NC(=O)N3CCCC3)c2)ncc1I)c1cccs1", "Potency": "14.8 µM (active)"},
      {"smiles": "CN(C1CCc2c(c3ccccc3n2CC(=O)O)C1)S(=O)(=O)c1ccc(F)cc1", "note": "(stereo not given)", "Potency": "11.8 µM (active)"},
      {"smiles": "O=C(CCCCCCC(=O)Nc1ccc([C@H]2O[C@@H](CSc3nc(-c4ccccc4)c(-c4ccccc4)o3)C[C@@H](c3ccc(CO)cc3)O2)cc1)NO", "Potency": "13.2 µM (active)"},
      {"smiles": "CCCn1c(=O)c2[nH]c(-c3cnn(Cc4cccc(C(F)(F)F)c4)c3)nc2n(CC)c1=O", "Potency": "14.8 µM (active)"},
      {"smiles": "Cn1c2ccccc2c2c3c(c4c5ccccc5n(CCC#N)c4c21)CNC3=O", "Potency": "2.96 µM (active)"},
      {"smiles": "CNC(=O)c1cc(Oc2ccc(NC(=O)Nc3cc(C(C)(C)C)nn3-c3ccc4ncccc4c3)c(F)c2)ccn1", "Potency": "6.62 µM (active)"},
      {"smiles": "O=C(O)CCCc1c[nH]c2ccccc12", "Potency": "inactive"}
    ]}
  ]
}
